High-throughput results as filed in PubChem.
This is a sample that favours compounds with a hit; in the whole collection about 3.6% have one here.
mTORC1 inh: inhibitors of mTORC1 signaling in Tsc2-/- p53-/- MEF cells; Tsc2-/- p53-/- MEF, phospho-rpS6 immunofluorescence/PI, 24 h; Potency, µM (series often up to 38.3 µM), inactives show at the top dose activity change, negative = inhibition, actives largely listed as inhibitors; hit rate 0.78% among 44,000;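 also: potency is read from the fitted curve at half-maximal effect; plate controls were DMSO for no effect and rapamycin for full effect; nearly all actives have a fitted effect of over 50% in size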
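Immunofluorescence of rpS6 phosphorylation in Tsc2-/-, p53-/- MEFs after 24 h compound exposure, normalized to propidium iodide signal. Activity is expressed as % positive cells, thresholded with 7.5 nM rapamycin.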
SKOV3 invasion: blocks SKOV3ip1 adhesion and invasion in omental model. SKOV3ip1-GFP adhesion/invasion on 3D omental model, fluorescence. AID 1963576. hit rate 0.1% among 46,000. Potency, µM (top dose mostly 45.8 µM), for the others: at the top dose activity change, negative = inhibition, usual class: inhibitors;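 also: potency is read from the fitted curve at half-maximal effect; plate controls were DMSO wells for no effect and tomatine positive control wells for full effect; nearly all actives have a fitted effect of over 65% in size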
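Primary human omental fibroblast/mesothelial 3D culture pre-formed 48 h. SKOV3ip1-GFP cells added with compounds (0.36-46 umol/L), incubated 2 h RT/16 h 37 C, fixed; GFP cells quantified at 488/509 nm.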
S16 F2sN tox: S16 Schwann cell cytotoxicity; hit rate 0.48% among 43,000; Potency, µM (highest dose often 57.5 µM), for inactives: at the highest dose activity change, negative = cytotoxicity, hits mostly cytotoxic; AID 1508642; S16 Pmp22-F2sN Schwann cells viability, CellTiter-Glo, 24 h; also: potency is read from the fitted curve at half-maximal effect; % is scaled to controls: 0 for no effect and ±100 for the full control effect; nearly all actives have a fitted effect of over 65% in size
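Rat S16 Schwann reporter line, 24 h treatment with library compounds delivered at 23 nL per well. Cell viability by CellTiter-Glo luminescence.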
PMP22 txn prim: modulators of PMP22 gene transcription in S16 Schwann cells; hit rate 2% among 43,000; S16 Pmp22-F2sN Schwann cells (luciferase reporters placed in the Pmp22 gene), FLuc/NLuc coincidence luminescence, 24 h; Potency, µM (series often up to 57.5 µM), for inactives: top-dose activity change, negative = inhibition, usual class: inhibitors; active = clear falling dose curves in both reporters; inconclusive = both reporters move, but less clearly or upward; inactive = either reporter flat; the % is the NLuc reporter signal; also: potency is read from the fitted curve at half-maximal effect; % is scaled to controls: 0 for no effect and ±100 for the full control effect
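Transcriptional readout in edited S16(c9) cells: two luciferases reported from the Pmp22 locus, measured in turn after 24 h compound incubation.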
GALC G270D up: enhancers of human galactocerebrosidase G270D mutant activity in cells; Potency, µM (doses to about 57.5 µM), usual class: activators; hit rate 0.1% among 45,000; 145M-Twi-hGALC-G270D cells, HMU-beta-Gal fluorescence, 48 h; AID 1159614; also: potency is read from the fitted curve at half-maximal effect; 0% is about no effect; nearly all actives have a fitted effect of over 65% in size
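qHTS, 1536-well; 145M-Twi-hGALC-G270D cells (WT line also made) in DMEM/F12 + 10% FBS; compound incubation on live cells; HMU-β-gal 0.1 mM final, pH 5.2, NaTC; carbonate stop; fluorescence increase = enhanced residual activity.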
NTMT1 inh: blocks human N-terminal methyltransferase 1 activity; Q9BV86; NTMT1 MTase-Glo SAH luminescence, purified enzyme; Potency, µM (highest dose often 114 µM), for inactives: at the top dose activity change, negative = inhibition, actives largely listed as inhibitors; hit rate 2.5% among 59,000;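 also: potency is read from the fitted curve at half-maximal effect; plate controls were DMSO vehicle for no effect and no enzyme for full effect; nearly all actives have a fitted effect of over 65% in size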
Target sequence (Q9BV86 whole entry, looked up): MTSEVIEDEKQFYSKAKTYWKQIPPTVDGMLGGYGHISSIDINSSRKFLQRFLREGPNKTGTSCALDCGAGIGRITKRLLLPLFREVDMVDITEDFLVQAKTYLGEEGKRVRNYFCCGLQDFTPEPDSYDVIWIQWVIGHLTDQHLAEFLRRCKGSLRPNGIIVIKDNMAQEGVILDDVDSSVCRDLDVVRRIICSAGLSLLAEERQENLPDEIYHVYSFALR
Sfp PPTase inh: inhibits purified B. subtilis Sfp PPTase; purified Sfp PPTase enzyme activity, qHTS; hit rate 78% among 230; shares compounds with NTMT1 inh; Potency, µM (titrated, usually from 114 µM), for the others: at the top dose activity change, negative = inhibition, usual class: inhibitors; AID 540350
Bsub HM489 growth: reduces growth of B. subtilis HM489 strain. shares compounds with NTMT1 inh. B. subtilis HM489 (acpS-) growth, BacTiter-Glo, 5 h. hit rate 50% among 220. Potency, µM (titrated, usually from 114 µM), for the others: top-dose activity change, negative = inhibition, usual class: inhibitors
Sfp gel opt: inhibitors of Bacillus subtilis Sfp PPTase, gel-based followup. Potency, µM (titrated, usually from 250 µM), for the others: at the highest dose activity change, negative = inhibition, most hits filed as inhibitors. purified Sfp PPTase, gel-based product detection. shares compounds with NTMT1 inh. hit rate 54% among 220
Sfp inh gel: confirmation of Bacillus subtilis Sfp PPTase inhibitors. shares compounds with NTMT1 inh. purified Sfp PPTase, gel-based product detection. Potency, µM (series often up to 250 µM), for the others: at the highest dose activity change, negative = inhibition, most hits filed as inhibitors. hit rate 90% among 45. AID 602362
Sfp inh SAR2: inhibits B. subtilis Sfp PPTase in second SAR round. shares compounds with NTMT1 inh. hit rate 87% among 230. purified Sfp enzyme, PPTase activity, qHTS. AID 602370. Potency, µM (series often up to 57.1 µM), inactives show top-dose activity change, negative = inhibition, actives largely listed as inhibitors
hGST A1-1 inh: hGST A1-1 enzyme inhibition, Sfp SAR counter-screen. shares compounds with NTMT1 inh. hGST A1-1 enzyme activity counter-screen, qHTS. Potency, µM (highest dose often 114 µM), inactives show top-dose activity change, negative = inhibition, most hits filed as inhibitors. 55 tested, under 10 active. AID 602391
HSD17B4 inh: inhibits human HSD17B4, off-target for HPGD inhibitors | shares compounds with NTMT1 inh | purified HSD17B4, estradiol/NAD+, NADH fluorescence | Potency, µM (doses to about 57.1 µM), for the others: top-dose activity change, negative = inhibition, most hits filed as inhibitors | hit rate 10% among 230 | AID 743187
ALDH1A1 counter: counter-screen for HPGD inhibitors: human ALDH1A1 inhibition | recombinant ALDH1A1, NADH fluorescence, propionaldehyde/NAD+ | Potency, µM (top dose mostly 57.1 µM), for the others: at the highest dose activity change, negative = inhibition, actives largely listed as inhibitors | shares compounds with NTMT1 inh | hit rate 93% among 230
NNMT counter: human NNMT inhibition, NTMT1 counter-screen; AID 1645878; NNMT MTase-Glo luminescence, SAH detection; Potency, µM (doses to about 57.1 µM), for inactives: at the highest dose activity, negative = inhibition, hits mostly inhibitors; hit rate 10% among 120; shares compounds with NTMT1 inh
Target sequence (P40261 whole entry, looked up): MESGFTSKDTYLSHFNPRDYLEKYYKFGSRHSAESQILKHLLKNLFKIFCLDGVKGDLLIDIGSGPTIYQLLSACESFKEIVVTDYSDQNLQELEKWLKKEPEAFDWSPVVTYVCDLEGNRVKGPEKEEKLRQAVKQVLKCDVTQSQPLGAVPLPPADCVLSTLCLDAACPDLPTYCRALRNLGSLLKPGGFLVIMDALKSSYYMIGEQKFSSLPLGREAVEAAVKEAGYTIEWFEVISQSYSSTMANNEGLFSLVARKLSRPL
Active calls of the source: *; i = inactive; ? = inconclusive; / = not tested or not shown; [ ] = remark or other dose. Unless noted, calls follow the shape of the dose curve; as a rule, active = well fitted curve in the direction sought with a large enough effect; inconclusive = small, poorly fitted or top-dose-only effect, or another doubt; inactive = no such curve, though single readings can be large; an effect the other way counts as inactive or inconclusive.

SMILES	mTORC1 inh	SKOV3 invasion	S16 F2sN tox	PMP22 txn prim	GALC G270D up	NTMT1 inh	Sfp PPTase inh	Bsub HM489 growth	Sfp gel opt	Sfp inh SAR2	HSD17B4 inh	ALDH1A1 counter	others
COc1cc2c(cc1OC)C(COc1ccc3c(C)cc(=O)oc3c1)N(C(=O)c1ccc(Cl)cc1)CC2 (stereo not given)	-20%	17%	?	-22%	i	17%	/	/	/	/	/	/
Cc1cc(-c2nnc3n2CCCCC3)c(C)n1-c1cccc(C#N)c1	/	/	/	/	/	18%	/	/	/	/	0%	?
CCNC(=O)C1CC(F)(c2ccc(CN3CCCC3)c(F)c2)C1 (stereo not given)	/	/	/	/	/	8%[57.5 µM]	/	/	/	/	/	/
N#CC1C(=O)N=C(c2cc(Cl)ccc2O)C=C1c1cc(OCc2ccccc2)cc(OCc2ccccc2)c1 (stereo not given)	/	/	/	/	/	10%[57.5 µM]	/	/	/	/	/	/
CSc1ncc(Cl)c(C(=O)Nc2nc3ccc(F)cc3s2)n1	4%	12%	?	-11%	i	6%	/	/	/	/	/	/
Cc1cc(C)nc(NC(=S)N2CC3CN(c4ccc(Cl)cc4C(F)(F)F)CC3C2)c1 (stereo not given)	/	/	/	/	/	?	0.26µM*	/	/	0.73µM*	-27%	8.6µM*	hGST A1-1 inh=?
CC(=O)Nc1sc2c(c1-c1cccc(N(C)C)c1)CCNC2	/	/	/	/	/	-3%	/	/	/	/	/	/
NCCOc1cc(C(=O)Nc2cc(OCCN)c3ccccc3n2)nc(C(=O)Nc2cc(OCCN)c3ccccc3n2)c1	/	/	/	/	/	22µM*	/	/	/	/	/	/	NNMT counter=-12%
